From PubChem BioAssay (NCI)
Several values for one entry are separate records, joined by “and”; a condition that tells them apart may be missing. Equal values may be shown once. Compounds without any hit were thinned out: in the full panel of roughly 83,000, 20% have a hit.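 Single-concentration screen, 48 h exposure, 96-well plates. Endpoint: percent growth. Below 10 = active.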 Activity calls are given as the source filed them.

Columns and labels:
Experiment in all cases: NCI-60 one-dose screen, 48 h (100 = growth as untreated, 0 = no growth, -100 = all killed)
Conditions in all cases: 10 µM unless noted
T-47D breast = tested on: T-47D breast
BT-549 breast = tested on: BT-549 breast
MDA-MB-435 melanoma = tested on: MDA-MB-435 melanoma
SW-620 colon = tested on: SW-620 colon
MCF7 breast = tested on: MCF7 breast
HCT-116 colon = tested on: HCT-116 colon
HCC-2998 colon = tested on: HCC-2998 colon
KM12 colon = tested on: KM12 colon

Structure (SMILES) | growth (T-47D breast) | growth (BT-549 breast) | growth (MDA-MB-435 melanoma) | growth (SW-620 colon) | growth (MCF7 breast) | growth (HCT-116 colon) | growth (HCC-2998 colon) | growth (KM12 colon)
CC(C)C(=O)Nc1ccc([N+](=O)[O-])c(C(F)(F)F)c1 | 85.3% (inactive) and 89.6% (inactive) | 84.7% (inactive) and 85.9% (inactive) | 87% (inactive) and 99.6% (inactive) | 93.8% (inactive) and 96.5% (inactive) | 102% (inactive) and 90% (inactive) | 94.8% (inactive) and 92.8% (inactive) | 97.2% (inactive) and 106% (inactive) | 89.3% (inactive) and 98.4% (inactive)
CN(Cc1ccccc1)Cc1ccccc1 | 92.8% (inactive) | 106% (inactive) | 105% (inactive) | 112% (inactive) | 97.9% (inactive) | 103% (inactive) | 99.4% (inactive) | 98.5% (inactive)
C=C1C(=O)O[C@H]2[C@H]1CC/C(COC(=O)NC1CCC(O)CC1)=C\CC[C@@]1(C)O[C@@H]21 (stereo partly drawn) | 59.6% (inactive) and 47.6% (inactive) | 83.3% (inactive) and 79.1% (inactive) | 58.4% (inactive) and 54.8% (inactive) | 27.4% (inactive) and 30.1% (inactive) | 75.2% (inactive) and 66.7% (inactive) | 41.5% (inactive) and 33% (inactive) |  | 96.8% (inactive) and 97.9% (inactive)
CCOC(=O)c1c(C)oc(C)c(C(=O)OCC)c1=O | 99.1% (inactive) and 87.7% (inactive) | 79.4% (inactive) and 100% (inactive) | 111% (inactive) and 108% (inactive) |  | 97.7% (inactive) and 97.4% (inactive) | 97% (inactive) and 97.3% (inactive) | 102% (inactive) | 114% (inactive) and 117% (inactive)
N=C1N=C(N)CS1 | 108% (inactive) | 120% (inactive) | 106% (inactive) |  | 96.8% (inactive) | 107% (inactive) | 110% (inactive) | 107% (inactive)
CN1CCN(c2ccc3nc(-c4c(N)c5c(F)cccc5[nH]c4=O)[nH]c3c2)CC1 | 71.6% (inactive) and 64.4% (inactive) | -66% (active) and 49.3% (inactive) | 26.6% (inactive) and 16.1% (inactive) | 14.3% (inactive) and 15.8% (inactive) | 14.8% (inactive) and 14.7% (inactive) | 19.1% (inactive) and 3.86% (active) | 38.2% (inactive) and 44.8% (inactive) | 12.8% (inactive) and 13.7% (inactive)
CC12CCC(CC1)C(C)(C)O2 | 97.9% (inactive) | 98.9% (inactive) | 100% (inactive) |  | 98.7% (inactive) | 112% (inactive) | 107% (inactive) | 109% (inactive)
C[N+](C)(C)CN1C(=O)c2ccccc2C1=O | 96.5% (inactive) | 98.6% (inactive) | 97.6% (inactive) | 107% (inactive) | 92.7% (inactive) | 104% (inactive) | 108% (inactive) | 111% (inactive)
Oc1ccccc1C=NCC1CCC(CN=Cc2ccccc2O)CC1 (stereo not drawn) | 96.9% (inactive) | 113% (inactive) | 104% (inactive) | 47.4% (inactive) | 66% (inactive) | 52.8% (inactive) | 101% (inactive) | 107% (inactive)
CCOC(=O)Nc1ccc2c(c1)/C(=N\NC(N)=S)c1ccccc1-2 | 26.4% (inactive) and 31.3% (inactive) | 41.6% (inactive) and 82.6% (inactive) | 57.3% (inactive) and 59.9% (inactive) |  | 63% (inactive) and 70.6% (inactive) | 53.5% (inactive) and 71.4% (inactive) | 60.9% (inactive) and 68.9% (inactive) | 40.4% (inactive) and 54.2% (inactive)
NC(=S)NN=C1CCC(C2CCCCC2)CC1 (stereo not drawn) | 44.1% (inactive) and 40% (inactive) | 102% (inactive) and 92.5% (inactive) | 79.1% (inactive) and 77.2% (inactive) | 84.6% (inactive) and 88.6% (inactive) | 83% (inactive) and 95.1% (inactive) | 73.9% (inactive) and 78.6% (inactive) | 92.9% (inactive) and 94.7% (inactive) | 94.5% (inactive) and 93.9% (inactive)
CC(=O)Nc1cc(S(=O)(=O)O)cc2cc(S(=O)(=O)O)c(N=Nc3ccccc3)c(O)c12 | 109% (inactive) and 85.9% (inactive) | 107% (inactive) and 117% (inactive) | 108% (inactive) and 112% (inactive) | 104% (inactive) and 102% (inactive) | 102% (inactive) and 91.9% (inactive) | 93.2% (inactive) and 123% (inactive) | 99.6% (inactive) and 99.1% (inactive) | 107% (inactive) and 106% (inactive)
O=C1c2ccccc2C(=O)c2c(NCCNCCO)ccc(NCCNCCO)c21 | -3.06% (active) and 10.5% (inactive) and 31.6% (inactive) | 6.06% (active) and 86.7% (inactive) and 62.6% (inactive) | 22.6% (inactive) and 43.5% (inactive) and 20.8% (inactive) | 12.2% (inactive) and 27.3% (inactive) and 22.2% (inactive) | -1.56% (active) and 6.38% (active) and 2.38% (active) | -21.4% (active) and 22.7% (inactive) and 17.7% (inactive) | 36.6% (inactive) and 41.1% (inactive) | 8.81% (active) and 41.7% (inactive) and 40.2% (inactive)
COc1ccc(CCN(C)CCCC(C#N)(c2ccc(OC)c(OC)c2)C(C)C)cc1OC (stereo not drawn) | 98.2% (inactive) and 106% (inactive) | 94.4% (inactive) and 93.3% (inactive) and 94.6% (inactive) | 102% (inactive) and 93.3% (inactive) and 97.9% (inactive) |  | 89% (inactive) and 106% (inactive) and 95.3% (inactive) | 75% (inactive) and 78.9% (inactive) and 93.4% (inactive) | 99.7% (inactive) and 111% (inactive) and 97.5% (inactive) | 114% (inactive) and 115% (inactive) and 95.6% (inactive)
O=C1NC(=O)C2(CCc3ccccc32)N1 (stereo not drawn) | 92.8% (inactive) and 94.4% (inactive) | 115% (inactive) and 98.1% (inactive) | 107% (inactive) and 129% (inactive) |  | 92.9% (inactive) and 110% (inactive) | 113% (inactive) and 96.3% (inactive) | 103% (inactive) | 100% (inactive) and 109% (inactive)
COc1ccc2c(=O)cc(-c3ccccc3)[nH]c2c1 | 50.7% (inactive) and 57.1% (inactive) | 48.6% (inactive) and 45.1% (inactive) | -46.6% (active) and -12% (active) | 23.1% (inactive) and 33.3% (inactive) | 18.2% (inactive) and 14.8% (inactive) | 16.7% (inactive) and 8.27% (active) | 17.4% (inactive) and 2.14% (active) | 14.1% (inactive) and 8% (active)
Cc1ccc(S(=O)(=O)Nc2ccc3cc([N+](=O)[O-])ccc3c2[N+](=O)[O-])cc1 | 65.1% (inactive) and 98.3% (inactive) | 92.3% (inactive) and 95.5% (inactive) | 63.3% (inactive) and 91.7% (inactive) |  | 89.7% (inactive) and 97.2% (inactive) | 83.8% (inactive) and 80.7% (inactive) | 73.9% (inactive) and 95.8% (inactive) | 73.5% (inactive) and 91.6% (inactive)
CCc1c(CC(=O)O)c2cc(C)ccc2n1Cc1ccc(Cl)cc1 | 86.3% (inactive) and -2.2% (active) | 94% (inactive) and 183% (inactive) | 114% (inactive) and 97.4% (inactive) |  | 98.1% (inactive) and 95.4% (inactive) | 97.1% (inactive) and 110% (inactive) | 125% (inactive) and 98.4% (inactive) | 96% (inactive) and 95.3% (inactive)
Nc1ccc2[nH]c(-c3ccccc3)cc(=O)c2c1 | 78% (inactive) | 81.2% (inactive) | -21.2% (active) | 57.6% (inactive) | 51.7% (inactive) | 81% (inactive) | 78.3% (inactive) | 45.2% (inactive)
O=[N+]([O-])c1ccc(-n2[nH]nnc2=S)cc1 | 103% (inactive) | 104% (inactive) | 106% (inactive) | 103% (inactive) | 95% (inactive) | 101% (inactive) | 101% (inactive) | 108% (inactive)
S=C1SCN(Cc2ccccc2)CN1Cc1ccccc1 | 41.4% (inactive) | 93.6% (inactive) | 85.5% (inactive) | 32.9% (inactive) | 17.8% (inactive) | 7.28% (active) |  | 5.8% (active)
